Compound activity: PubChem BioAssay, several laboratories
TROY signal inh: blocks TROY-dependent signaling in reporter cells | Q293 LMP1-TROYcd NF-kB luciferase reporter, 4 h | inhibition, % at 10 µM | 0.98% of 360,000 active | AID 1347056;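 active means compounds whose plate-normalised and pattern-corrected inhibition of the luciferase reporter signal at the single screening dose is 50% or more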
Peg3 prom inh: Peg3 promoter activity inhibition | inhibition, % at 20 µM | HeLa PEG-Prom luciferase reporter, luminescence, overnight | 1.7% of 360,000 active;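 active means inhibition of at least 50% at 20 µM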
Shn3 inh set2: Schnurri-3 reporter inhibition in Clone20 osteoblasts; Clone20 osteoblast Shn3 3'UTR firefly luciferase, 24 h; inhibition, % at 12.5 µM; 0.52% of 360,000 active;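 active means mean inhibition of at least 75% with every replicate also reaching 75%; inconclusive means mean inhibition at least 75% but some replicate below; inactive means mean inhibition below 75%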
TWEAK-Fn14 inh: inhibitors of TWEAK-Fn14 interaction signaling. TWEAK-stimulated Fn14 reporter cells, luciferase luminescence, 8 h. inhibition, % at 10 µM. 2% of 360,000 active; in the data active means inhibition above about 50%
TRPM1 prom inh: reduces MITF-dependent TRPM1 promoter luciferase signal; inhibition, % at 12.5 µM; AID 488899; SK-MEL-5 TRPM1 promoter luciferase, 24 h; 0.83% of 330,000 active;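 active means mean inhibition across replicates of 60% or more, whatever share of single replicates reaches that level; inconclusive means some that reach 60%, reason not given; inactive means mean inhibition across replicates below 60%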
LMP1 NFkB inh: reduces LMP1-driven NF-kappaB luciferase signal | LMP1-induced NF-kappaB luciferase reporter cells, luminescence | inhibition, % at 12.5 µM | 0.69% of 350,000 active; in the data active means inhibition above about 41%; inconclusive means no clear call, values can overlap the other calls
Large screens that a line does not name were inactive. Only some compounds are listed: those with a hit (about 4.1% of all), similar ones and a draw of the others.

Cc1ccc(C(=O)Nc2sc(C)c(-c3ccccc3)c2C(N)=O)cc1[N+](=O)[O-]	TROY signal inh 87, TWEAK-Fn14 inh 98
COc1cc(C(=O)O/N=C(\N)Cc2ccc([N+](=O)[O-])cc2)cc(OC)c1OC	none (no result: TRPM1 prom inh, LMP1 NFkB inh)
Cc1c2ccccc2c(C)c2c1ccc1ccccc12	Peg3 prom inh 69
Oc1ccccc1/C=N/NC(=S)NCCc1ccccc1	TWEAK-Fn14 inh 93
Cc1cc(S(=O)(=O)NCc2ccccc2)ccc1OCC(=O)NCc1ccccn1	none
Fc1ccc(C2=Nc3cccc4cccc(c34)N2)cc1	none
Cc1ccc(C(=S)N2CCN(Cc3ccccc3)CC2)cc1	none
O=C1/C(=C/c2cccnc2)SC(=S)N1CCc1ccccc1	none
CC(C)CN(C(=O)C1COc2ccccc2O1)c1c(N)n(CC(C)C)c(=O)[nH]c1=O (centres undefined)	none
COc1ccc(C2=NO[C@@](CC(=O)O)(C(=O)Nc3ccc4c(c3)OCCO4)C2)cc1	TROY signal inh 55.2
CC(C)N(CCC(=O)c1ccc2ccccc2c1)Cc1ccccc1	Shn3 inh set2 94
CNC(=O)c1cc(NC(=O)N(CCC#N)CCN(C(=O)NC(Cc2ccccc2)C(=O)NC(CC(C)C)C(=O)NC)c2ccccc2)ccc1OC (centres undefined)	none
CCC(=O)N1CCN(c2ccccc2NC(=O)COc2cc(C)ccc2C(C)C)CC1	Peg3 prom inh 52
Cc1ccc(-c2nc(C(=O)NCC3CCCO3)cc3c2[nH]c2ccccc23)cc1 (centres undefined)	Peg3 prom inh 68.1, TWEAK-Fn14 inh 53.1
Cc1c(C#N)c(NC(=O)CCl)n(Cc2cccs2)c1C	Shn3 inh set2 96.8, TRPM1 prom inh 77.3
COc1ccc(-c2[nH]ncc2CNC(C)c2cn(C)nc2C)c(F)c1 (centres undefined)	TWEAK-Fn14 inh 65
CCOC(=O)CNC(=O)CSc1nnc(NC(=O)c2ccc(C)cc2)s1	TWEAK-Fn14 inh 68, LMP1 NFkB inh 55
CC(C)c1nc(=S)n(-c2ccccc2)[nH]1	TROY signal inh 67.7
Cc1nnc(SCC(=O)N2CCC(c3noc4ccc(F)cc34)CC2)s1	TWEAK-Fn14 inh 68, LMP1 NFkB inh inconclusive
Cc1cc(C)c(C(=O)Nc2ccc3c(c2)OCCO3)c(C)c1	none (no result: TRPM1 prom inh)
O=C(NCCCn1ccnc1)C(=O)NCC1OCCCN1S(=O)(=O)c1ccccc1 (centres undefined)	Shn3 inh set2 90
Nc1c2c(nc3sc4c(c13)CCCC4)-c1ccccc1CC2	TROY signal inh 56
Cc1nnc(NC(=O)CSc2nc3ccccc3o2)s1	none
O=C(Nc1ccccc1)c1ccccc1NS(=O)(=O)c1ccc(Cl)s1	TROY signal inh 63
COCc1cc(SC2CCCCC2)nc(C)n1	none
COC(=O)C1CCN(S(=O)(=O)CCNC(=O)c2ccccc2)CC1	none (no result: TRPM1 prom inh)
c1ccc2c(c1)OCC(CNc1ncnc3sccc13)O2 (centres undefined)	TWEAK-Fn14 inh 50.7
CC(=O)c1c(C)[nH]c(C(=O)COC(=O)COc2ccccc2F)c1C	none
Cc1ccc(C(=O)NCCC(=O)N2CCCC2)cc1	none
COc1ccc(-c2csc(NC(=O)c3ccccc3NS(=O)(=O)c3ccc(F)c(F)c3)n2)cc1	TROY signal inh 69, TWEAK-Fn14 inh 74, TRPM1 prom inh 77, LMP1 NFkB inh inconclusive
N#Cc1ccc(-c2csc(NC(=O)/C=C/c3cccs3)n2)cc1	TROY signal inh 59
COc1ccccc1-c1ccccc1C1=CC(=O)CC(C)(C)C1=O	LMP1 NFkB inh 61 (no result: TRPM1 prom inh)
C#Cc1cccc(Nc2nc(NCCOC)nc3ccsc23)c1	none (no result: TRPM1 prom inh, LMP1 NFkB inh)
C#CCN(C[C@@H]1[C@@H](OC(=O)NCc2ccco2)[C@@H](OC(=O)NCc2ccco2)Cn2c(=O)ccc(=O)n21)S(=O)(=O)c1ccc(C)cc1	Peg3 prom inh 95 (no result: TRPM1 prom inh)
Cc1cc(C[n+]2cc(Cl)ccc2N)c2ncccc2c1	none
Cn1ccnc1/C(=N\NC(=O)c1ccccc1)c1cccc([N+](=O)[O-])c1	none
Cc1ccc2c(C)nc(Nc3nc(CSc4nc5ccccc5[nH]4)cc(=O)[nH]3)nc2c1	TROY signal inh 68, Peg3 prom inh 109, TWEAK-Fn14 inh 96, TRPM1 prom inh 80
COc1c(N)c2c(c([N+](=O)[O-])c1OC)C(=O)OC2	none
COc1cc([N+](=O)[O-])cc(/C=N/NC(=O)C(C)Nc2cccc3ccccc23)c1O (centres undefined)	TROY signal inh 57, TWEAK-Fn14 inh 87
Cc1ccc2c(c1)N(C(=O)CCC(=O)N1CCC(C(N)=O)CC1)CCO2	none
FC(F)(F)c1cccc(NC(=S)NC(c2ccccc2)c2ccccc2)c1	Peg3 prom inh 50, Shn3 inh set2 inconclusive
Cc1sc(NC(=O)c2ccco2)nc1-c1ccc2c(c1)CC(C)N2C(=O)C1CC1 (centres undefined)	Peg3 prom inh 54.8, LMP1 NFkB inh 42.8
Cc1cc(=O)oc2ccc(OC(=O)c3cccc(S(=O)(=O)N4CCOCC4)c3)cc12	TWEAK-Fn14 inh 100.8
Cn1c(=O)c(C(=O)NNC(=O)c2ccc(Br)cc2)c(O)c2ccccc21	Peg3 prom inh 54
CC(C)(C)N1C(=O)c2ccc(C(=O)Nc3ccc(C(=O)O)cc3)cc2C1=O	none
CC(CN1CCN(CCOCCO)CC1)CN1c2ccccc2Sc2ccc(Cl)cc21 (centres undefined)	Peg3 prom inh 100.6 (no result: TRPM1 prom inh)
CCCc1cc(=O)n2[nH]c(C)c(-c3ccccc3)c2n1	none
CC1(C)CC(=O)C(N=Nc2ccc3ncsc3c2)=C(O)C1	none
Cc1ccc(C)c(N2CCN(C(=O)c3ccc4nc(-c5ccco5)c(-c5ccco5)nc4c3)CC2)c1	none
CCOC(=O)[C@]12CCCC=C1N(Cc1ccc3c(c1)OCO3)C(=O)[C@H](CC(=O)NCc1cccc(C(F)(F)F)c1)C2	none (no result: Peg3 prom inh, Shn3 inh set2, TRPM1 prom inh, LMP1 NFkB inh)
Nc1ncnc2c(C3OC(CO)C(O)C3O)scc12 (centres undefined)	TROY signal inh 64.9, Peg3 prom inh 90.1, Shn3 inh set2 97.2, TWEAK-Fn14 inh 100.1, TRPM1 prom inh 82.8, LMP1 NFkB inh 71.1
Cc1cccc(C)c1OCC(=O)Nn1c(C)nc2ccccc2c1=O	TWEAK-Fn14 inh 78 (no result: TROY signal inh)
COc1ccccc1N1CCN(C2CCCN(C(=O)CN3CCCCC3=O)C2)CC1 (centres undefined)	none
COc1cc(C(=O)N2CCN(S(=O)(=O)c3ccc(F)cc3)CC2)cc(OC)c1OC	none
COc1cccc(CNc2nc(NC(C)C)nc3ccsc23)c1	none (no result: TRPM1 prom inh, LMP1 NFkB inh)
Cc1ccc(-n2nnc3c(=O)n(CC(=O)NCc4ccco4)cnc32)cc1	none (no result: TRPM1 prom inh)
COc1ccc(NC(=O)COc2cccc3c2CCN(C)C3=O)c(OC)c1	none
CN1C(=O)C(CC(=O)NC2CCCCC2)SC1=Nc1ccccc1 (centres undefined)	LMP1 NFkB inh 64
COc1ccc2[nH]c(C(=O)N/N=C/c3ccc(O)cc3O)cc2c1	Shn3 inh set2 89.1
O=C(CN(c1ccc(Br)cc1)S(=O)(=O)c1ccc(Cl)c([N+](=O)[O-])c1)NCC1CCCO1 (centres undefined)	Peg3 prom inh 95, TWEAK-Fn14 inh 55, TRPM1 prom inh 85
CC(C)C(C(=O)Nc1nccs1)c1ccccc1 (centres undefined)	none
